About 10,000 (2.8%) of roughly 360,000 compounds were called active. Another 4% or so got no clear call; they are omitted. The sample holds actives, similar compounds and a random draw of the others, so the mix is not that of the screen. A number with no mark means an inactive call. Calls follow the shape of the dose curve; as a rule, active = well fitted inhibition curve with a large enough effect; inconclusive = small, poorly fitted or top-dose-only effect; inactive = flat fitted curve, though single readings scatter.
% is scaled to controls: 0 for no effect and ±100 for the full control effect; potency is read from the fitted curve at half-maximal effect.

For the test, the target named is Serine/threonine-protein kinase PLK1 (Homo sapiens) (UniProt P53350). The experiment in a line: qHTS for Inhibitors of PLK1-PDB (polo-like kinase 1 - polo-box domain): Primary Screen. Also: nearly all actives have a fitted effect of over 65% in size. As to max response, negative = inhibition: series mostly up to about 57 µM. The conditions noted are these: Plk1 PBD binding of FITC phosphopeptide, fluorescence polarization.
Chain of Serine/threonine-protein kinase PLK1 (Homo sapiens) (P53350 whole entry, looked up, the tested form may be a part): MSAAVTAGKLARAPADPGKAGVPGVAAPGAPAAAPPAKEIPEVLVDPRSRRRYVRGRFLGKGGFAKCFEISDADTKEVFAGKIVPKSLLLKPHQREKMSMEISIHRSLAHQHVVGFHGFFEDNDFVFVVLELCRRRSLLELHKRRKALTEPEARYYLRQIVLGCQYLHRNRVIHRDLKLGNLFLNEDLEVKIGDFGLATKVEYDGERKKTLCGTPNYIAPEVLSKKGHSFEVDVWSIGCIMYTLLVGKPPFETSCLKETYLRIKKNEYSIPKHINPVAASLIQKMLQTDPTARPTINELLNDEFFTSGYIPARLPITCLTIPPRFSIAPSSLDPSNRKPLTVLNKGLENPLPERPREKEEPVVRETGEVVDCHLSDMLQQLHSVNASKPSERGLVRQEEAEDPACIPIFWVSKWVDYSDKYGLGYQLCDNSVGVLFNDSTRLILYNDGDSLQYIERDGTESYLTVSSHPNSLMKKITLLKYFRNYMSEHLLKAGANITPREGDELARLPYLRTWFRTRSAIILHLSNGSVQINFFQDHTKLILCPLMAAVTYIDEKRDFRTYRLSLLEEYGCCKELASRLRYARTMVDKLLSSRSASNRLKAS
For the molecule `Cc1ccc(S(=O)(=O)N[C@H](CO)C(C)C)cc1`, the max response, negative = inhibition is -4.56%.

Regarding `CCN(CC)C(=O)C1CCCN(Cc2cccc(Cl)c2)C1` (centres undefined), the max response, negative = inhibition was -16.8%.

As for `CNc1cc(-c2c(OC)cccc2OC)ncn1`, the max response, negative = inhibition was -6.78%.

Regarding `CC(C)(C)c1ccc(C(CC(=O)O)NS(=O)(=O)Cc2ccccc2)cc1` (centres undefined), the max response, negative = inhibition was -2.95%.

`CCN(CCN(C)C)C(=O)c1ccc2nc(C)c(N(C)C(=O)CCc3ccccc3)n2c1`: the max response, negative = inhibition was 2.39%.

In the case of `O=C(NCCN1CCN(C(=O)c2cccc([N+](=O)[O-])c2)CC1)C(=O)NCc1ccc(Cl)cc1`, the max response, negative = inhibition was 2.99%.

Regarding `CSc1ncc(Sc2ccccc2)c(C(=O)O)n1`, the Potency was 23.8 µM (active).

As to `O=C(Nc1ccc(Cl)cc1)C1Cc2c(-c3ccc4c(c3)OCO4)ccnc2O1` (centres undefined), the max response, negative = inhibition was -2.05%.

In the case of `C=CCc1ccccc1OCC(O)CN1CCN(CCO)CC1` (centres undefined), the max response, negative = inhibition is 1.6%.

Consider `O=C(O)CC1=C(Nc2ccccc2)C(=O)N(c2ccccc2)C1c1ccc(Cl)cc1` (centres undefined), for which the max response, negative = inhibition was -11.1%.

As for `O=C(COc1ccccc1)Nc1ccc(N2CCN(C(=O)c3cccs3)CC2)cc1`, the Potency is 26.7 µM (active).

In the case of `CC(C)c1ccc(-c2nn[nH]n2)cc1`, the max response, negative = inhibition is -8.56%.

As to `CCCCCCN1C[C@H](O)[C@@H](n2cc(C3CC3)nn2)C[C@@H]1c1ccc(Cl)cc1`, the max response, negative = inhibition is -0.475%.

As for `O=C(NC1CC1)C(Cc1ccccc1)NS(=O)(=O)c1ccccc1F` (centres undefined), the Potency was 23.8 µM (active).

With `CCCNC(=S)N1CCC(NC(=O)c2ccc(OC)cc2)CC1`, the max response, negative = inhibition was -7.7%.

With `CCc1nnc(NS(=O)(=O)c2ccc(NC(=O)c3cccc(OC(F)(F)C(F)F)c3)cc2)s1`, the max response, negative = inhibition is -23.6%.

Turning to `COc1cccc(CNc2nc(NCc3cccs3)nc3ccsc23)c1`, the max response, negative = inhibition was -6.78%.

`O=C(CSc1ncn[nH]1)Nc1nc2c(F)c(F)c(F)cc2s1`: the max response, negative = inhibition was -14.3%.

For the molecule `CCOC(=O)[C@]12CCC=C1N(Cc1cccc3ccccc13)C(=O)[C@H](CC(=O)NCc1cccc(C(F)(F)F)c1)C2`, the max response, negative = inhibition is -6.42%.

In the case of `O=C(Nc1nnc([C@H]2C[C@H](O)[C@@H](CO)O2)s1)c1cccc(Cl)c1`, the max response, negative = inhibition is -11.4%.

In the case of `COc1cccc(CNC(=O)[C@@H]2CCCN2C(=O)[C@@H]2CCCN2C(=O)c2ccccc2)c1`, the max response, negative = inhibition was -5.85%.

Take `Cc1ccc(S(=O)(=O)N(CCc2ccccc2)c2ccc3c(c2)C2CC3CCN2C(=O)OCc2ccccc2)cc1` (centres undefined): the max response, negative = inhibition is -9.82%.

For the molecule `Cc1cc(=O)[nH]c2nnnn12`, the Potency was 23.8 µM (active).

In the case of `C[C@H]1Cn2cnc(C(=O)N[C@@H](Cc3c[nH]c4ccccc34)C(=O)OC(C)(C)C)c2C(=O)N1`, the max response, negative = inhibition is -0.575%.

The values are drawn from PubChem BioAssay AID720504 (National Center for Advancing Translational Sciences (NCATS), 2013).
